The results in this text go back to PubChem BioAssay.

For part of these data: Measured potencies and affinities stand elsewhere. Active and inactive are the calls of the source.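 Rule for the calls, unless noted: active = dose curve with midpoint inside tested range, moderate steepness, plateau gap beyond fit error, low compound glow and bead-link interference; inactive = the rest.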

For assay [1], the target named is Cell division control protein 42 homolog (Homo sapiens) (UniProt P60953). The assay is described as follows: inhibition of fluorescent GTP binding to constitutively active Cdc42 – biochemical, multiplex bead flow cytometry, Bodipy-FL-GTP, dose response (AID 1333;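 active = fitted half-maximal concentration within the tested dose range, moderate curve steepness, a statistically real signal drop, and little compound fluorescence or tag-binding interference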). Background: In flow cytometry, cells or beads pass a laser one at a time.
Cell division control protein 42 homolog (Homo sapiens), sequence (P60953 whole entry, looked up): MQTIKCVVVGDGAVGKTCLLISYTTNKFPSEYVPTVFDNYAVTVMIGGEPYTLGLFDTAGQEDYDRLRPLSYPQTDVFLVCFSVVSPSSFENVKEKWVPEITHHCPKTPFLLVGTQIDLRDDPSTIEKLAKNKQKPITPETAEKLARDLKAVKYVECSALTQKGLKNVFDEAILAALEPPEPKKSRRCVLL
Assay [2] shares this target. The assay is described as follows: inhibition of fluorescent GTP binding to wildtype Cdc42 – biochemical, multiplex bead flow cytometry, Bodipy-FL-GTP, dose response (AID 1334;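 active = fitted half-maximal concentration within the tested range, moderate curve steepness, significant signal drop, and little compound fluorescence or bead-linkage interference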). The settings on record: bead-based flow cytometry, Bodipy-FL-GTP binding to GST-Cdc42; at 100 µM (top of the series) unless noted.
The target in assay [3] is GTPase HRas (Homo sapiens) (UniProt P01112). The assay is described as follows: Ras wt fluorescent GTP loading blockade – biochemical, wildtype, multiplex bead flow cytometry, dose response (AID 1335;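 active = fitted half-maximal concentration within 10 nM to 100 µM, steepness 0.5 to 2, significant signal drop, low assay interference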). Particulars: bead-based flow cytometry, Bodipy-GTP binding to GST-Ras; at 100 µM (top of the series) unless noted.
GTPase HRas (Homo sapiens), sequence (P01112 whole entry, looked up): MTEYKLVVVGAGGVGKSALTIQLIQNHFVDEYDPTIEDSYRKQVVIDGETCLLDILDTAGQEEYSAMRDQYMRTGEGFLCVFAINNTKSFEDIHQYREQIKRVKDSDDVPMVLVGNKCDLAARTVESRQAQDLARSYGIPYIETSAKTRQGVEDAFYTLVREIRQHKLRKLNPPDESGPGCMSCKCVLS
For assay [4], the system named is Ras-related protein Rab-7a (dog), GTP binding. The assay is described as follows: blockers of fluorescent GTP binding to Rab7 – biochemical, wildtype, multiplex bead flow cytometry, dose response (AID 1336; call rule not given here).
The target of assay [5] is Ras-related C3 botulinum toxin substrate 1 (Homo sapiens) (UniProt P63000). Nature of the assay: inhibition of wildtype Rac1 nucleotide loading – biochemical, multiplex bead flow cytometry, dose response (AID 1340). Particulars: GST-Rac1 beads, Bodipy-FL-GTP binding; at 100 µM (top of the series) unless noted.
Assay [6] concerns the target GTPase HRas (Homo sapiens) (UniProt P01112). The assay is described as follows: blockade of GTP loading onto mutant Ras – biochemical, activated mutant, multiplex bead flow cytometry, dose response (AID 1341;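 active = dose-response curve with midpoint inside the tested range, moderate steepness, significant amplitude and little compound fluorescence or bead-attachment interference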;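 note: GST-tagged constitutively activated Ras mutant immobilized on beads and multiplexed with other GTPases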).

Consider `CCN(CC)c1ccc(/C=C(\C#N)c2nc(-c3cccs3)c(NC(C)=O)s2)cc1`, for which the outcome in assay [1], in assay [4] and in assay [6] was inactive. The fluorescence, percent of control (lower = inhibition) in assay [2] is 99.5%. The molecule further yielded a GTP binding, percent of control in assay [3] of 114%. This molecule also gave a GTP binding signal, raw median fluorescence (lower = inhibition) (MCF (arbitrary fluorescence units)) in assay [5] of 0.

Consider `COc1cc([N+](=O)[O-])ccc1N=Nc1c(N)[nH]n(-c2ccccc2)c1=O`, for which the result in assay [1], in assay [4] and in assay [6] was inactive. For the same molecule, the fluorescence, percent of control (lower = inhibition) in assay [2] was 30.5%. In assay [3], this molecule registered a GTP binding, percent of control of 74.5%. The GTP binding signal, raw median fluorescence (lower = inhibition) (MCF (arbitrary fluorescence units)) in assay [5] turned out to be 188.

For the molecule `CC(=O)c1ccc(N2CCN(C(=O)c3ccc4c(=O)n(-c5ccccc5)c(=O)[nH]c4c3)CC2)cc1`, the call in assay [1], in assay [4] and in assay [6] was inactive. For the same molecule, the fluorescence, percent of control (lower = inhibition) in assay [2] was 35.7%. In assay [3], this molecule returned a GTP binding, percent of control of 84.8%. The same molecule returned a GTP binding signal, raw median fluorescence (lower = inhibition) (MCF (arbitrary fluorescence units)) in assay [5] of 304.

`CCC/C(O)=C1\C(=O)CC(C)(C)CC1=Nc1ccccc1OC`: the call in assay [1], in assay [4] and in assay [6] was inactive. For the same molecule, in assay [2], the fluorescence, percent of control (lower = inhibition) amounted to 41.5%. In assay [3], the GTP binding, percent of control stood at 88.8%. The molecule further returned a GTP binding signal, raw median fluorescence (lower = inhibition) (MCF (arbitrary fluorescence units)) in assay [5] of 276.

In the case of `Cc1ccn2c(NCc3ccc4c(c3)OCO4)c(-c3ccc(O)cc3)nc2c1`, the outcome in assay [1], in assay [4] and in assay [6] was inactive. Besides, in assay [2], the fluorescence, percent of control (lower = inhibition) is 60.4%. The molecule also showed a GTP binding, percent of control in assay [3] of 75%. The GTP binding signal, raw median fluorescence (lower = inhibition) (MCF (arbitrary fluorescence units)) in assay [5] is 0.

`Cc1ccc(NCc2sc(C(=O)O)cc2C)cc1`: the result in assay [1], in assay [4] and in assay [6] was inactive. Further, the fluorescence, percent of control (lower = inhibition) in assay [2] is 63%. The molecule further registered a GTP binding, percent of control in assay [3] of 86.6%. For the same molecule, in assay [5], the GTP binding signal, raw median fluorescence (lower = inhibition) (MCF (arbitrary fluorescence units)) worked out at 35.4.

For the molecule `Cc1ccc(-c2c(C(=O)O)c(C(=O)O)c3n2CCC3)cc1`, the molecule was called inactive in assay [1], in assay [4] and in assay [6]. The fluorescence, percent of control (lower = inhibition) in assay [2] amounted to 32.3%. Also, the GTP binding, percent of control in assay [3] was 78.1%. Further, in assay [5], the GTP binding signal, raw median fluorescence (lower = inhibition) (MCF (arbitrary fluorescence units)) stood at 239.

For the molecule `Cc1ccccc1/C=C1\SC(=S)N(/N=C/c2cc([N+](=O)[O-])ccc2O)C1=O`, the call in assay [1], in assay [4] and in assay [6] was inactive. Further, the fluorescence, percent of control (lower = inhibition) in assay [2] worked out at 34.1%. In assay [3], this molecule came in with a GTP binding, percent of control of 81.2%. For the same molecule, the GTP binding signal, raw median fluorescence (lower = inhibition) (MCF (arbitrary fluorescence units)) in assay [5] came out at 228.

For `Cc1ccc(-n2nc3c(=S)[nH]nc(C)c3c2C)cc1`, the call in assay [1], in assay [4] and in assay [6] was inactive. Besides, the fluorescence, percent of control (lower = inhibition) in assay [2] amounted to 54.7%. Also, the GTP binding, percent of control in assay [3] was 66.3%. Further, the GTP binding signal, raw median fluorescence (lower = inhibition) (MCF (arbitrary fluorescence units)) in assay [5] came out at 201.

As for `N#Cc1c2nc3ccccc3nc2n2cc(NC(=O)c3ccc(F)cc3)ccc12`, the molecule was classed as inactive in assay [1], in assay [4] and in assay [6]. Moreover, in assay [2], the fluorescence, percent of control (lower = inhibition) is 49.3%. The GTP binding, percent of control in assay [3] came out at 64.8%. The same molecule had a GTP binding signal, raw median fluorescence (lower = inhibition) (MCF (arbitrary fluorescence units)) in assay [5] of 158.

For the molecule `O=C1CC(c2ccc(F)cc2)Sc2ccccc2N1` (stereo not given), the call in assay [1], in assay [4] and in assay [6] was inactive. Also, in assay [2], the fluorescence, percent of control (lower = inhibition) was determined as 101%. In assay [3], this molecule gave a GTP binding, percent of control of 170%. Besides, in assay [5], the GTP binding signal, raw median fluorescence (lower = inhibition) (MCF (arbitrary fluorescence units)) came out at 207.

On to `N#C/C(=C\c1ccc(-c2ccc(C(=O)O)cc2)o1)c1nc2ccccc2[nH]1`, for which the molecule was called inactive in assay [1], in assay [4] and in assay [6]. For the same molecule, the fluorescence, percent of control (lower = inhibition) in assay [2] came out at 168%. Besides, the GTP binding, percent of control in assay [3] came to 221%. In addition, the GTP binding signal, raw median fluorescence (lower = inhibition) (MCF (arbitrary fluorescence units)) in assay [5] was 144.

In the case of `Cc1ccccc1CNCc1ccc(C(=O)O)s1`, the result in assay [1], in assay [4] and in assay [6] was inactive. For the same molecule, the fluorescence, percent of control (lower = inhibition) in assay [2] turned out to be 61.7%. The molecule also yielded a GTP binding, percent of control in assay [3] of 87%. Further, in assay [5], the GTP binding signal, raw median fluorescence (lower = inhibition) (MCF (arbitrary fluorescence units)) amounted to 32.5.

For the molecule `CCOC(=O)c1sc(NC(=O)CSc2nnc(Cc3ccccc3)o2)c(C#N)c1C`, the molecule was called inactive in assay [1], in assay [4] and in assay [6]. In addition, the fluorescence, percent of control (lower = inhibition) in assay [2] came to 36.5%. In assay [3], this molecule registered a GTP binding, percent of control of 56.1%. The molecule also showed a GTP binding signal, raw median fluorescence (lower = inhibition) (MCF (arbitrary fluorescence units)) in assay [5] of 118.

As to `CCOC(=O)Cc1csc(NC(=O)CSc2nc(-c3ccccc3)c(C#N)c(=O)[nH]2)n1`, the molecule was called inactive in assay [1], in assay [4] and in assay [6]. In assay [2], the fluorescence, percent of control (lower = inhibition) is 29.4%. The molecule also had a GTP binding, percent of control in assay [3] of 76.1%. In assay [5], this molecule yielded a GTP binding signal, raw median fluorescence (lower = inhibition) (MCF (arbitrary fluorescence units)) of 218.
